PubChem BioAssay (Tox21)
Inconclusive results are not listed. Calls of active or inactive are those of the source. Unless noted, the call rests on the fitted dose curve; in most records, active means well fitted curve in the direction sought with a large enough effect in the repeat runs; inconclusive means weak or mixed curves; inactive means no such curve, though single readings can be large; an effect the other way counts as inactive or inconclusive.

Experiments:
[1] = qHTS assay to test for compound auto fluorescence at 535 nm (green) in HEK293 cells (AID 720680)
[2] = qHTS assay to test for compound auto fluorescence at 460 nm (blue) in HEK293 cell free culture (AID 720681)
How it was run: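 Test compounds were pinned into cell-free culture medium (DMEM with 10% FBS) and fluorescence was read directly at Ex/Em 405/460 nm. Signals were expressed as fluorescence equivalents of triamterene, with DMSO vehicle as control.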

[3] = qHTS assay to test for compound auto fluorescence at 590 nm (red) in HEK293 cell free culture (AID 720683)
How it was run: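 Tox21 10K library compounds were pinned into cell-free DMEM with 10% FBS and fluorescence was read at excitation 540 nm. Activity is expressed as Rose Bengal sodium equivalency.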

[4] = qHTS assay to test for compound auto fluorescence at 460 nm (blue) in HepG2 cell free culture (AID 720685)
How it was run: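 Cell-free plates of MEM plus 10% FBS received 23 nL compound or DMSO vehicle; blue-channel (405/460 nm) intensity scored against triamterene as reference fluorophore.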

[5] = qHTS assay to test for compound auto fluorescence at 535 nm (green) in HepG2 cell free culture (AID 720686)
[6] = molecular target: Glucocorticoid receptor (Homo sapiens) (UniProt P04150); assay: qHTS assay to identify small molecule agonists of the glucocorticoid receptor (GR) signaling pathway (AID 720691; active means well fitted activation curve with a large enough effect in the signal ratio in the repeat runs, not every such curve was filed as active; the % refers to the signal ratio)
How it was run: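 A HeLa cervical cancer line expressing GR and a glucocorticoid response element-driven beta-lactamase gene is treated with compounds for 18 h; LiveBLAzer B/G FRET substrate is then applied and fluorescence read.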

[7] = molecular target: Glucocorticoid receptor (Homo sapiens) (UniProt P04150); assay: qHTS assay to identify small molecule antagonists of the glucocorticoid receptor (GR) signaling pathway (AID 720692; active means well fitted inhibition curve with a large enough effect in the signal ratio in the repeat runs, not every such curve was filed as active; the % refers to the signal ratio)
How it was run: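 GRE-bla HeLa line, dex-stimulated (5 nM final). Compound exposure 18 h, 37 C. Beta-lactamase FRET read after 2 h RT substrate.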

[8] = qHTS assay to identify small molecule antagonists of the glucocorticoid receptor (GR) signaling pathway - cell viability counter screen (AID 720693); further: nearly all actives have a fitted effect of over 55% in size
[9] = qHTS assay for identifying genotoxic compounds that show differential cytotoxicity against isogenic chicken DT40 cell lines with known DNA damage response pathways - wild type cell line (AID 743012); further: nearly all actives have a fitted effect of over 60% in size
How it was run: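 300 wt DT40 cells/well; cpd (DMSO) pintool-transferred after ~0.5 h at 37 C/5% CO2; 40 h incubation; CellTiter-Glo added, 30 min RT; luminescence read.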

[10] = qHTS assay for identifying genotoxic compounds that show differential cytotoxicity against isogenic chicken DT40 cell lines with known DNA damage response pathways - Rev3 mutant cell line (AID 743014); further: nearly all actives have a fitted effect of over 55% in size
[11] = qHTS assay for identifying genotoxic compounds that show differential cytotoxicity against isogenic chicken DT40 cell lines with known DNA damage response pathways - Rad54/Ku70 mutant cell line (AID 743015); further: nearly all actives have a fitted effect of over 60% in size
[12] = qHTS assay to identify small molecule antagonists of the androgen receptor (AR) signaling pathway - cell viability counter screen (AID 743033; further: nearly all actives have a fitted effect of over 45% in size)
[13] = qHTS assay to identify small molecule antagonists of the androgen receptor (AR) signaling pathway using the MDA cell line - cell viability counter screen (AID 743041; further: nearly all actives have a fitted effect of over 45% in size)
How it was run: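 In this qHTS counter assay, fluorescence intensity after CellTiter-Fluor addition indicated viability of MDA-kb2 AR-luc cells given compounds and R1881 for 16 h at 37C.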

[14] = qHTS assay to test for compound auto fluorescence at 590 nm (red) in HepG2 cell free culture (AID 720684)
How it was run: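 Ex 540 / Em 590 nm read of compound in cell-free MEM (10% FBS). Rose Bengal sodium reference.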

[15] = qHTS assay to test for compound auto fluorescence at 460 nm (blue) in HepG2 cells (AID 720687)
How it was run: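 Cells (2,000/well in MEM with 10% FBS) attached overnight at 37 C, then were exposed to compound or DMSO for 1 hr at 37 C, 5% CO2. Fluorescence read at Ex/Em 405/460 nm, expressed as triamterene-equivalent signal.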

[16] = molecular target: Androgen receptor (Homo sapiens) (UniProt P10275); assay: qHTS assay to identify small molecule antagonists of the androgen receptor (AR) signaling pathway (AID 743035; active means well fitted inhibition curve with a large enough effect in the signal ratio in the repeat runs, not every such curve was filed as active; the % refers to the signal ratio)
How it was run: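 In this cell-based reporter screen, compounds were tested in concentration series against R1881-activated HEK293 cells expressing beta-lactamase under UAS control; after 16 h at 37C, FRET substrate was added and fluorescence read 2 h later.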

[17] = molecular target: Androgen receptor (Homo sapiens) (UniProt P10275); assay: qHTS assay to identify small molecule agonists of the androgen receptor (AR) signaling pathway (AID 743036; active means well fitted activation curve with a large enough effect in the signal ratio in the repeat runs, with a control signal flat, not every such curve was filed as active; the % refers to the signal ratio)
How it was run: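 Reporter line: GeneBLAzer AR-UAS-bla-GripTite (HEK293). Steps: plate cells, 4 h rest, add compounds, 16 h at 37C, add LiveBLAzer B/G substrate, 2 h at RT, read fluorescence.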

[18] = molecular target: Androgen receptor (Homo sapiens) (UniProt P10275); assay: qHTS assay to identify small molecule agonists of the androgen receptor (AR) signaling pathway using the MDA cell line (AID 743040; further: nearly all actives have a fitted effect of over 20% in size)
How it was run: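 Cell-based luciferase reporter: MDA-kb2, MMTV promoter (AR + GR response elements). 16 h compound exposure at 37C; ONE-Glo, 30 min RT, luminescence.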

[19] = molecular target: Androgen receptor (Homo sapiens) (UniProt P10275); assay: qHTS assay to identify small molecule antagonists of the androgen receptor (AR) signaling pathway using the MDA cell line (AID 743042; further: nearly all actives have a fitted effect of over 55% in size)
How it was run: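 MDA-kb2 cells (human breast carcinoma, stably carrying an MMTV-luciferase reporter responsive to AR and GR) were plated at 3,000 cells/well and preincubated 5 hr at 37C, then given compound plus R1881 agonist for 16 h. ONE-Glo luminescence was read.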
On the % scale 0 is the no-effect control and ±100 the full control effect.

Chain of Glucocorticoid receptor (Homo sapiens) (P04150 whole entry, looked up): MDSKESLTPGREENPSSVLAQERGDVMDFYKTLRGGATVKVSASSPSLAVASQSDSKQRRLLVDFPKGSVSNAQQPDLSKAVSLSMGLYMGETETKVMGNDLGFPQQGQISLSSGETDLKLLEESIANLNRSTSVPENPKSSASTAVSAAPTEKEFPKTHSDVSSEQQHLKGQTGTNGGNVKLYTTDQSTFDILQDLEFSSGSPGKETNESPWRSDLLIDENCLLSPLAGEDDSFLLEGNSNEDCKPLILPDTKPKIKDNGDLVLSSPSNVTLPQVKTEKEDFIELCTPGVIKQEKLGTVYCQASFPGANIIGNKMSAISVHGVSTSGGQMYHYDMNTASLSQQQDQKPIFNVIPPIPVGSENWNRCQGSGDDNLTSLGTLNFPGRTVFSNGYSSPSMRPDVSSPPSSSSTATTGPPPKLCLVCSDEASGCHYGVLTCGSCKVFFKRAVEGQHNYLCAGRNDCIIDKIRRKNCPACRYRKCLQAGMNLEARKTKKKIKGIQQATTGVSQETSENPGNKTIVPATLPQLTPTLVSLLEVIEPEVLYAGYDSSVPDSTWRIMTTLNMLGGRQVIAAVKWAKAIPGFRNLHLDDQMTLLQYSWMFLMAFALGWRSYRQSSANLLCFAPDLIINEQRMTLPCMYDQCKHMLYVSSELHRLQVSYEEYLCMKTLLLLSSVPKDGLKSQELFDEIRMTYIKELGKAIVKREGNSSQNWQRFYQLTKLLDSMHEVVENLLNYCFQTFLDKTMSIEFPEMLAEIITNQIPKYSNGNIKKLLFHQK
Chain of Androgen receptor (Homo sapiens) (P10275 whole entry, looked up): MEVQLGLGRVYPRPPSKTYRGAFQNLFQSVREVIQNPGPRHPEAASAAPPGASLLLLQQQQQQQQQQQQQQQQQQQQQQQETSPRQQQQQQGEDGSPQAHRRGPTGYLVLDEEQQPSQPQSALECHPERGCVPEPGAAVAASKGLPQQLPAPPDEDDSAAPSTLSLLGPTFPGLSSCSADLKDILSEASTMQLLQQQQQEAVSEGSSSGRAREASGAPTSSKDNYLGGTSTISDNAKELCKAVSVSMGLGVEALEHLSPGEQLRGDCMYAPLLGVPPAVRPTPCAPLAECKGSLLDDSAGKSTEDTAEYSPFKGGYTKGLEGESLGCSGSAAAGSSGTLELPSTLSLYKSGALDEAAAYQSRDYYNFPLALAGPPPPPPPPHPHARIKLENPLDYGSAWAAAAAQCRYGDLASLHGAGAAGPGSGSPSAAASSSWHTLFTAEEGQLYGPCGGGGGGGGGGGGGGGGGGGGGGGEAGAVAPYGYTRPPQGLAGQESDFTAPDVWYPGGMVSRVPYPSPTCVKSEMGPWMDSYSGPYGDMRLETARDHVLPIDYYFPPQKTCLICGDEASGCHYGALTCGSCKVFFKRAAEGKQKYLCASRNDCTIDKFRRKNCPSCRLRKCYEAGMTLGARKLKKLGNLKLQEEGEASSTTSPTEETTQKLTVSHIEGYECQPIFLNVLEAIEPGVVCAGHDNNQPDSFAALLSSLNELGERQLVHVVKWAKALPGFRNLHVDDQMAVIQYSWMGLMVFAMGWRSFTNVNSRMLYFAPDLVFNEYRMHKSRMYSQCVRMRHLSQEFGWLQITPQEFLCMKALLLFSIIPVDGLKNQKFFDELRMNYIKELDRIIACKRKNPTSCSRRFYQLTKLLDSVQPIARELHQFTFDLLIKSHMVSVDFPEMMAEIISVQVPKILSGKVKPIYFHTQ

CN1CC(=O)N/C1=N/C(=O)Nc1cccc(Cl)c1
inactive: outcome [1] | outcome [2] | outcome [3] | outcome [4] | outcome [5] | Potency [6] | Potency [7] | outcome [8] | Potency [9] | Potency [10] | Potency [11] | outcome [12] | Potency [13]

c1ccc(Cc2ccccc2)cc1
inactive: outcome [1] | outcome [2] | outcome [3] | outcome [14] | outcome [4] | outcome [5] | outcome [15] | Potency [6] | Potency [7] | Potency [9] | Potency [10] | Potency [11] | Potency [13]

Nc1ccccn1
inactive: outcome [1] | outcome [2] | outcome [3] | outcome [4] | outcome [5] | outcome [15] | Potency [6] | Potency [7] | outcome [8] | Potency [9] | Potency [10] | Potency [11] | outcome [12]

O=C(CO)[C@@H](O)[C@H](O)[C@H](O)CO
inactive: outcome [1] | outcome [2] | outcome [3] | outcome [14] | outcome [4] | outcome [5] | outcome [15] | Potency [6] | Potency [7] | outcome [8] | Potency [9] | Potency [10] | Potency [11] | outcome [12] | Potency [13]

O=S(=O)(O)c1cccc2c(S(=O)(=O)O)cccc12
inactive: outcome [1] | outcome [2] | outcome [3] | outcome [14] | outcome [4] | outcome [5] | outcome [15] | Potency [6] | Potency [7] | outcome [8] | Potency [9] | Potency [10] | Potency [11] | outcome [12] | Potency [13]

CC12CCC(C(=O)C1=O)C2(C)C (stereo not drawn)
inactive: outcome [1] | outcome [2] | outcome [3] | outcome [4] | outcome [5] | outcome [15] | Potency [6] | Potency [7] | Potency [9] | Potency [10] | Potency [11] | outcome [12] | Potency [13]

CCCOC(=O)CC
inactive: outcome [1] | outcome [2] | outcome [3] | outcome [4] | outcome [5] | outcome [15] | Potency [6] | Potency [7] | outcome [8] | Potency [10] | Potency [11] | outcome [12] | Potency [16] | outcome [17] | Potency [18] | Potency [13] | outcome [19]

O=C(O)c1cc(C(=O)O)cc(C(=O)O)c1
inactive: outcome [1] | outcome [2] | outcome [3] | outcome [14] | outcome [4] | outcome [5] | outcome [15] | Potency [6] | Potency [7] | outcome [8] | Potency [9] | Potency [10] | Potency [11] | outcome [12] | Potency [13]

Cc1c(N)c(=O)n(-c2ccccc2)n1C
inactive: fluorescence, % of fluorescein [1] -0.0771% [at 18.6 µM] | fluorescence, % of fluorescent control [2] 0.0935% [at 18.6 µM] | fluorescence, % of fluorescent control [3] 0.419% [at 18.6 µM] | fluorescence, % of fluorescent control [4] -0.0617% [at 18.6 µM] | fluorescence, % of fluorescein control [5] -0.0689% [at 18.6 µM] | fluorescence, % of fluorescent control [15] -0.0556% [at 18.6 µM] | Potency [6] | Potency [7] | outcome [8] | Potency [9] | Potency [10] | Potency [11] | outcome [12] | Potency [13]

NO
inactive: outcome [1] | outcome [2] | outcome [3] | outcome [14] | outcome [4] | outcome [5] | outcome [15] | outcome [8] | Potency [9] | Potency [10] | Potency [11] | outcome [12] | Potency [13]

Cc1ccc(-c2ncc(Cl)cc2-c2ccc(S(C)(=O)=O)cc2)cn1
inactive: outcome [1] | outcome [2] | outcome [3] | outcome [14] | outcome [4] | outcome [5] | outcome [15] | outcome [8] | Potency [9] | Potency [10] | Potency [11] | outcome [12] | Potency [16] | outcome [17] | Potency [18] | Potency [13] | outcome [19]
